Assay outcomes (PubChem BioAssay)
TDP1 inh: inhibitors of human tyrosyl-DNA phosphodiesterase TDP1; Q9NUW8; recombinant TDP1, AlphaScreen DNA substrate cleavage; Potency, µM (series often up to 130 µM), usual class: inhibitors; 350,000 compounds, 0.28% hits; AID 485290; note: nearly all actives have a fitted effect of over 40% in size
Target sequence (Q9NUW8 whole entry, looked up): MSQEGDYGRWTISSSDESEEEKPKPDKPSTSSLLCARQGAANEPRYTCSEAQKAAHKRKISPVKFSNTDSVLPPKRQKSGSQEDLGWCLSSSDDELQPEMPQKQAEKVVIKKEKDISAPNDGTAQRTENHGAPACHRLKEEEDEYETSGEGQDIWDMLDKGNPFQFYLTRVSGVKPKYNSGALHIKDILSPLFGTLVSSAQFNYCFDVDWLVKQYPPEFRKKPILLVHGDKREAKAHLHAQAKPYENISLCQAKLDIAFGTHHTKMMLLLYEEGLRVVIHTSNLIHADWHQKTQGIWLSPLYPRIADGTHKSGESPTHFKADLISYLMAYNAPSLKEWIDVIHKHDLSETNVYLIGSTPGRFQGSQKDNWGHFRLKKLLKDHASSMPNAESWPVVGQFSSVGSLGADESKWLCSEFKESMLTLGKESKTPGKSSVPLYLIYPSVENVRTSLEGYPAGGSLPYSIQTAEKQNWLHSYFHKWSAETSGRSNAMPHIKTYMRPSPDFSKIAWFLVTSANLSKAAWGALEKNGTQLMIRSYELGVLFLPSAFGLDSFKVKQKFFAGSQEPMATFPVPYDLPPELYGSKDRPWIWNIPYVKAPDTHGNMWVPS
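Signal: AlphaScreen proximity between streptavidin donor and anti-FITC acceptor beads on intact substrate. Reaction: Tdp1 1 nM, substrate 15 nM final, 5 min RT after 15 min compound preincubation.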
TGFb SMAD3 inh: TGF-b pathway inhibition; HepG2 CAGA-GFP TGF-b/SMAD3 reporter, GFP fluorescence, 18 h; TGF-beta stimulated, 500 pg/mL final; Potency, µM (titrated, usually from 46.1 µM), usual class: inhibitors; 410,000 compounds, 1.2% hits; AID 588855; note: nearly all actives have a fitted effect of over 65% in size
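TGF-beta reporter screen: HEPG2 CAGA-GFP, 1% FBS, 500 pg/mL TGF-beta final, 18 h; per-cell GFP summed per well; curves fitted and categorized by class.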
TDP1 cell CPT: DT40-hTDP1 cell growth loss with CPT | chicken DT40 Tdp1-/-;hTDP1 cells + 20 nM CPT, ATP luminescence, 48 h | Potency, µM (highest dose often 46.2 µM), most hits filed as inhibitors | 420,000 compounds, 12% hits; note: nearly all actives have a fitted effect of over 55% in size
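Chicken DT40 Tdp1-/- cells stably complemented with human TDP1 were seeded at 400 cells/well in medium containing 20 nM camptothecin, exposed to pin-transferred compounds, and grown at 37 °C for at least 48 hr. Viability was read as ATP luminescence.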
IL1B secr inh: inflammasome signaling inhibition, IL-1 beta readout; THP-1 LPS/ATP IL-1B secretion, AlphaLISA, 16 h; hits give low values; activity change, % at 57.5 µM; 360,000 compounds, 4.7% hits; in the data active = activity change below about -50%; inconclusive = mostly about -30% to -49%
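THP-1 cells pretreated 1 hr with compounds (up to 57.5 uM final), then stimulated with LPS (250 ng/mL final) plus ATP (1.25 mM final); secreted IL-1B measured by AlphaLISA after 16 hr, decreased signal indicating inhibition.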
HepG2 viability: counter-screen for TGF-b inhibitors: cytotoxicity in HepG2 cells. HepG2 CAGA-GFP viability, ATP luminescence, 18 h. AID 588856. 410,000 compounds, 0.76% hits. Potency, µM (series often up to 46.1 µM), actives largely listed as cytotoxic
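HepG2 CAGA-GFP cells (1000/well, DMEM with 1% FBS) received compound, then TGF-beta at 500 pg/mL final, and were incubated 18 hours at 37 degrees C. Viability was read by CellTiter-Glo luminescence. Media-only wells were set as complete cell-killing and DMSO as no toxicity.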
TDP1 cell noCPT: qHTS for Inhibitors of human tyrosyl-DNA phosphodiesterase 1 (TDP1): qHTS in cells in absence of CPT; DT40 Tdp1-/- hTDP1 cells, no CPT, ATP luminescence, 48 h; Potency, µM (series often up to 46.2 µM), hits mostly inhibitors; 420,000 compounds, 15% hits; AID 686978, 2013; note: nearly all actives have a fitted effect of over 55% in size
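Readout: luminescence from CellTiter-Glo after 30 min in the dark at RT. Cells: DT40 Tdp1-/- with stable hTDP1, 400/well. Exposure: compounds alone, ≥48 hr, 37 °C.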
A number is an active result; [ ] = dose if it differs, or a comment. Only some compounds are listed: those with a hit (about 19% of all), similar ones and a draw of the others. Unless noted, calls come from the whole dose curve; as a rule, active = well fitted curve in the direction sought with a large enough effect; inconclusive = small, poorly fitted or top-dose-only effect, or another doubt; inactive = no such curve, though single readings can be large; an effect the other way counts as inactive or inconclusive.

Results for CC(C)C(NC(=O)c1ccco1)C(=O)OCc1cc([N+](=O)[O-])cc2c1OCOC2 (centres undefined) ?
TDP1 inh: inactive; TGFb SMAD3 inh: inconclusive; TDP1 cell CPT: inconclusive; IL1B secr inh: inactive; HepG2 viability: inactive; TDP1 cell noCPT: inconclusive

Results for Clc1cccc(-c2nnc3n2CCCCC3)c1 ?
TDP1 inh: inactive; TGFb SMAD3 inh: inactive; TDP1 cell CPT: inactive; IL1B secr inh: inactive; HepG2 viability: inactive; TDP1 cell noCPT: inactive

What do the screens show for `C(=C\c1ccccc1)/CN1CCN(C(c2cccs2)c2nnnn2C2CCCC2)CC1` (centres undefined)?
TGFb SMAD3 inh: inconclusive; TDP1 cell CPT: inconclusive; IL1B secr inh: inactive; HepG2 viability: inactive; TDP1 cell noCPT: inconclusive

Results for CC[C@@H](C)[C@@H]1CN([C@@H](CN2CCC[C@H]2CN2C(N)=NC[C@H]2CC(C)C)C(C)C)C(=N)N1CCc1ccc(Cl)c(Cl)c1 ?
TDP1 inh: inactive; TGFb SMAD3 inh: inactive; TDP1 cell CPT: inconclusive; IL1B secr inh: -60; HepG2 viability: inactive; TDP1 cell noCPT: inconclusive

What do the screens show for `CN1C[C@@H]2C(c3ccccc3)C3(c4ccc(C#N)cc4)CC2(C3)[C@H]1c1ccccc1` (some centres undefined)?
TDP1 inh: inactive; TGFb SMAD3 inh: inactive; TDP1 cell CPT: inconclusive; IL1B secr inh: inactive; HepG2 viability: inactive; TDP1 cell noCPT: inconclusive

Results for COc1ccccc1-c1nn(Cc2ccccc2)cc1C(=O)NCC(c1ccco1)N1CCCC1 (centres undefined) ?
TDP1 inh: inactive; TGFb SMAD3 inh: inactive; TDP1 cell CPT: inconclusive; IL1B secr inh: inactive; HepG2 viability: inactive; TDP1 cell noCPT: inactive

What do the screens show for `COc1ccc(-c2cn(CCc3c[nH]c4ccccc34)nn2)cc1`?
TGFb SMAD3 inh: inconclusive; TDP1 cell CPT: 11µM; IL1B secr inh: inactive; HepG2 viability: inactive; TDP1 cell noCPT: 10µM

Results for Cc1cc(N2CCOCC2)nc2ccc(NC(=O)CCC(=O)N3CCN(c4ccc(F)cc4)CC3)cc12 ?
TDP1 inh: inactive; TGFb SMAD3 inh: inactive; TDP1 cell CPT: 9.2µM; IL1B secr inh: inactive; HepG2 viability: inactive; TDP1 cell noCPT: 8.2µM

What do the screens show for `COCc1nc2ccccc2n1CCOc1cccc(C)c1`?
TDP1 inh: inactive; TGFb SMAD3 inh: inactive; TDP1 cell CPT: inconclusive; HepG2 viability: inactive; TDP1 cell noCPT: inconclusive

Results for CC(=O)N1CCN(C(=O)c2ccc(Cl)c(S(=O)(=O)N3CC(C)OC(C)C3)c2)CC1 (centres undefined) ?
TDP1 inh: inactive; TGFb SMAD3 inh: inactive; TDP1 cell CPT: inactive; IL1B secr inh: inactive; HepG2 viability: inactive; TDP1 cell noCPT: inactive

How did Cc1ccc(C(=O)OCC(=O)NCc2ccccc2)cc1S(=O)(=O)N1CCCCC1 do in these assays?
TDP1 inh: inactive; TGFb SMAD3 inh: inactive; TDP1 cell CPT: 14.6µM; IL1B secr inh: inactive; HepG2 viability: inactive; TDP1 cell noCPT: inconclusive

Results for COc1ccc(Br)cc1-c1nc(CCl)cs1 ?
TDP1 inh: inactive; TGFb SMAD3 inh: inactive; TDP1 cell CPT: 13µM; IL1B secr inh: inactive; HepG2 viability: inactive; TDP1 cell noCPT: 15µM

What do the screens show for `COc1ccc(-c2nc3c(C)cc(Br)cn3c2Cc2ccccc2)cc1OC`?
TGFb SMAD3 inh: inconclusive; TDP1 cell CPT: 7.3µM; IL1B secr inh: inactive; HepG2 viability: inactive; TDP1 cell noCPT: 6.5µM

Results for CC(=O)NC(=S)Nc1cc(C(F)(F)F)ccc1N1CCOCC1 ?
TDP1 inh: inactive; TGFb SMAD3 inh: inconclusive; TDP1 cell CPT: inactive; IL1B secr inh: -61.3; HepG2 viability: inactive; TDP1 cell noCPT: inconclusive

Results for Cc1cccc(N2C(=O)c3cccc4c(N5CCCCC5)c([N+](=O)[O-])cc(c34)C2=O)c1C ?
TDP1 inh: inactive; TGFb SMAD3 inh: inactive; TDP1 cell CPT: inconclusive; IL1B secr inh: inactive; HepG2 viability: inactive; TDP1 cell noCPT: inconclusive

Results for Cc1cc(C)cc(-n2c(SC(C)C(=O)NCc3ccc4c(c3)OCO4)nc3ccccc3c2=O)c1 (centres undefined) ?
TDP1 inh: inactive; TGFb SMAD3 inh: inactive; TDP1 cell CPT: 13µM; IL1B secr inh: inactive; HepG2 viability: inactive; TDP1 cell noCPT: 15µM

What do the screens show for `COc1cc2nc(N(CCCN(C)C)C(=O)c3ccc(S(=O)(=O)N4CCc5ccccc5C4)cc3)sc2cc1OC`?
TGFb SMAD3 inh: inactive; TDP1 cell CPT: inconclusive; IL1B secr inh: -96.2; HepG2 viability: inactive; TDP1 cell noCPT: inconclusive

Results for O=C(NCC1CCN(Cc2cccc(Cl)c2)CC1)Nc1ccccc1Cl ?
TGFb SMAD3 inh: inactive; TDP1 cell CPT: inactive; IL1B secr inh: -83; HepG2 viability: inactive; TDP1 cell noCPT: inconclusive

What do the screens show for `COCCn1c(=O)[nH]c2cc(C(=O)N3CCN(c4cccc(C(F)(F)F)c4)CC3)ccc2c1=O`?
TGFb SMAD3 inh: inactive; TDP1 cell CPT: 20.6µM; IL1B secr inh: inactive; HepG2 viability: inactive; TDP1 cell noCPT: 13µM

Results for CC(NC(=O)c1sc2cc([N+](=O)[O-])ccc2c1Cl)C(C)(C)C (centres undefined) ?
TDP1 inh: inactive; TGFb SMAD3 inh: inactive; TDP1 cell CPT: 5.2µM; IL1B secr inh: inconclusive; HepG2 viability: inactive; TDP1 cell noCPT: 4.1µM

Results for C[C@H]1CN=C(Nc2ccccc2)N1CCc1ccccc1 ?
TDP1 inh: inactive; TGFb SMAD3 inh: inconclusive; TDP1 cell CPT: inactive; IL1B secr inh: inactive; HepG2 viability: inactive; TDP1 cell noCPT: inactive

What do the screens show for `CCOc1c(Cl)cc(C(=O)N(Cc2ccc(N(C)C)cc2)Cc2ccco2)cc1Cl`?
TDP1 inh: inactive; TDP1 cell CPT: 23.1µM; HepG2 viability: inactive; TDP1 cell noCPT: 13µM

Results for CC1CCC(CN2C(Nc3ccccc3)=NC[C@@H]2C)CC1 (some centres undefined) ?
TGFb SMAD3 inh: inactive; TDP1 cell CPT: 18.4µM; IL1B secr inh: inactive; HepG2 viability: inactive; TDP1 cell noCPT: inconclusive
